Bioassay records as filed in PubChem.
KDM4E inh: JMJD2E (human) inhibition | B2RXH2 | Potency, µM (doses to about 57.1 µM), for inactives: at the top dose activity change, negative = inhibition, hits mostly inhibitors | JMJD2E catalytic domain, FDH-coupled NADH fluorescence (FDH is formaldehyde dehydrogenase) | AID 2147 | 230,000 compounds, 1.6% hits; active = well fitted inhibition curve with a large enough effect, not every such curve was filed as active; inconclusive = small, poorly fitted or top-dose-only effect, or another doubt; inactive = no such curve, though single readings can be large or run the other way;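 note: 0% = wells with enzyme and -100% = buffer wells without enzyme; nearly all actives have a fitted effect of over 50% in size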
RECQ1 inh-1: inhibitors of human RECQ1 DNA helicase. P46063. RECQ1 DNA unwinding, red fluorescence kinetic read. Potency, µM (doses to about 57.3 µM), for inactives: top-dose activity, negative = inhibition, usual class: inhibitors. 240,000 compounds, 0.54% hits;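 note: plate controls were vehicle for no effect and no enzyme for full effect; nearly all actives have a fitted effect of over 30% in size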
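RECQ1T1 50 nM; forked duplex (20 bp + 30-nt ss tails) 200 nM, ATP 2 mM final; pH 8.0, 2 mM MgCl2, 2.5 ug/ml poly(dI-dC); 15 min compound preincubation; discontinuous kinetic read over 2 h at RT.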
PKM2 activator: increases activity of human pyruvate kinase M2; P14618; purified PKM2, Kinase-Glo ATP luminescence, activation; response scale: 0% is enzyme alone, no compound; Potency, µM (titrated, usually from 57.5 µM), without a hit: at the top dose activation, hits mostly activators; 260,000 compounds, 0.34% hits; AID 1631; note: nearly all actives have a fitted effect of over 55% in size
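ATP formation by purified human PK-M2, quantified via coupled luciferase luminescence after 1 h at room temperature with 0.1 mM ADP and 0.5 mM PEP final.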
BLM inh: inhibitors of human Bloom syndrome helicase BLM; P54132; recombinant BLM DNA unwinding, fluorescence dequenching; Potency, µM (titrated, usually from 56.1 µM), inactives show at the highest dose activity change, negative = inhibition, most hits filed as inhibitors; 350,000 compounds, 0.2% hits;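 note: plate controls were vehicle for no effect and no enzyme for full effect; nearly all actives have a fitted effect of over 35% in size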
APEX1 inh: APE1 (human) endonuclease inhibition | P27695 | recombinant APE1, TAMRA/BHQ-2 abasic DNA cleavage fluorescence | Potency, µM (titrated, usually from 65.8 µM), for the others: at the top dose activity change, negative = inhibition, hits mostly inhibitors | 350,000 compounds, 0.35% hits;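 note: plate controls were vehicle for no effect and reference inhibitor for full effect; nearly all actives have a fitted effect of over 55% in size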
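Kinetic fluorescence read (525 ex/598 em nm, three reads 60 s apart) of AP-site incision; signal = third minus first read. Enzyme 0.75 nM, dual-labelled THF duplex 50 nM, compound preincubation 15 min RT.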
RECQ1 inh conf: confirmation of human RECQ1 helicase inhibitors | shares compounds with RECQ1 inh-1 | RECQ1 helicase DNA unwinding, fluorescence | Potency, µM (titrated, usually from 229 µM), for the others: at the top dose activity change, negative = inhibition, most hits filed as inhibitors | 610 compounds, 28% hits; note: nearly all actives have a fitted effect of over 45% in size
RECQ1 ADP FP: ADP displacement flagged in RECQ1 inhibitor counter-screen; shares compounds with RECQ1 inh-1; Potency, µM (series often up to 228 µM), for the others: at the highest dose activity change, negative = inhibition, most hits filed as inhibitors; 530 compounds, 27% hits; ADP fluorescence polarization displacement counterscreen; note: nearly all actives have a fitted effect of over 45% in size
RECQ1 inh-2: blocks human RECQ1 DNA unwinding. shares compounds with RECQ1 inh-1. recombinant RECQ1 DNA unwinding, red fluorescence. Potency, µM (titrated, usually from 119 µM), for inactives: top-dose activity, negative = inhibition, actives largely listed as inhibitors. 1,100 compounds, 15% hits. AID 504841; note: nearly all actives have a fitted effect of over 50% in size
Numbers without * were called inactive; i = inactive; ? = inconclusive; nt = not tested or not shown; ! = a repeat was not active; [ ] = another dose, or the depositor's remark. This excerpt belongs to a sample that is enriched for hits. Unless noted, calls come from the whole dose curve; as a rule, active = well fitted curve in the direction sought with a large enough effect; inconclusive = small, poorly fitted or top-dose-only effect, or another doubt; inactive = no such curve, though single readings can be large; an effect the other way counts as inactive or inconclusive. Unless noted, % is set by controls: 0 for no effect and ±100 for the full control effect; potency is the fitted concentration of half-maximal effect.

SMILES | KDM4E inh | RECQ1 inh-1 | PKM2 activator | BLM inh | APEX1 inh | RECQ1 inh-2 | others
CC(C)(C)n1ncc2c(=O)n(Cc3c(Cl)ccc(Cl)c3Cl)cnc21 | nt | nt | nt | nt | -2% | nt
O=C1CCC[C@@H]2CC(NCc3ccc(Cl)c(Cl)c3)C[C@@H]3CCN1[C@H]23 (stereo partly drawn) | nt | i | nt | -9%[75.6 µM] | -4% | nt
CCCCn1c(CCC(=O)O)nc2cc(S(=O)(=O)N(CC)CC)ccc21 | -1% | -25% | 0% | -4% | -2% | nt | RECQ1 inh conf=89µM*;RECQ1 ADP FP=11%
NC(C(=O)O)c1ccc(P(=O)(O)O)cc1 (stereo not drawn) | nt | -9% | nt | nt | 1% | nt
Cc1ccc(OCC(=O)N/N=C/C=C/c2ccco2)cc1 | -7% | 8.9µM* | -7% | -23% | -6% | nt | RECQ1 inh conf=?;RECQ1 ADP FP=?
O=C(N/N=C/c1ccc(O)c(O)c1)c1ccc(CSc2cccc3cccnc23)cc1 | ? | 11µM* | 9% | -19% | -11% | nt | RECQ1 inh conf=-14%[114 µM];RECQ1 ADP FP=18%[91.9 µM]
Cc1cc(O)ccc1N=Cc1c(C(F)(F)F)[nH][nH]c1=O | -4% | 8.9µM* | -3% | -10% | 17% | -7% | RECQ1 inh conf=0%[114 µM];RECQ1 ADP FP=6.3µM*
CC1CCCCC1NC(=O)COC(=O)c1c2c(nc3ccccc13)/C(=C/c1ccco1)CC2 (stereo not drawn) | 16µM* | 13µM* | -4% | ? | ? | ? | RECQ1 inh conf=1%[114 µM]
c1cc(-c2noc(CCC3CCCC3)n2)ccn1 | 6% | ? | 0% | 0% | -4% | -15%
CNC(=O)C1CCC(Cn2c(=O)c3sccc3n(Cc3ccccc3)c2=O)CC1 (stereo not drawn) | nt | nt | nt | 0% | nt | nt
C=CC[C@@H]1C=C[C@H](O/N=C/c2ccc(C(=O)N3[C@H](c4ccc(C)cc4)[C@@H](C)CC[C@H]3C(=O)OC)cc2)[C@@H](CO)O1 | -13% | ? | -4% | -10% | 2% | -17%
CCC(=Nc1ccc(N)cc1)C1=C(O)C(C(=O)OC)C(C)(C)CC1=O (stereo not drawn) | 8.9µM* | ? | 11% | ? | ? | -6%
CC1=NN(c2ccc(N)cc2)C(=O)C1 | ? | ? | -2% | -24% | ? | -2%
CCCCOc1ccc(Cn2c(=O)oc3ccc(C)cc32)cc1 | nt | nt | nt | 1% | nt | nt
O=[N+]([O-])c1cc(S(=O)(=O)C(F)(F)F)ccc1N1CCN(c2ccccc2)CC1 | -1% | ? | -6% | -4% | 11% | -4%
Cc1n[nH]c(C)c1N1C(=O)c2cccc3c(N4CCCCCC4)ccc(c23)C1=O | -11% | 28µM* | 2% | -4% | -2% | 79µM*
COC(=O)[C@@H](NC(=O)N1CCc2nc(COc3ccccc3)c3c(c2C1)CO[C@@H](C)C3)C(C)C | 2%[11.4 µM] | 6%[11.5 µM] | -1%[11.5 µM] | -4%[12.4 µM] | -2%[12.4 µM] | nt
CCCN(CCC)S(=O)(=O)c1ccc(C(=O)Nc2ccc(OCC(=O)N3CCOCC3)cc2)cc1 | -3% | -4% | 0% | -8% | -3% | nt | RECQ1 inh conf=4%;RECQ1 ADP FP=-2%
O=C(CSc1ccc(Cl)cc1)N1CCN(c2c(Cl)cccc2[N+](=O)[O-])CC1 | -1% | 8.9µM* | -1% | -11% | -4% | -27% | RECQ1 inh conf=-6%[114 µM];RECQ1 ADP FP=-4%[91.9 µM]
CCN(CC)S(=O)(=O)c1ccc(C(=O)Nc2nnc(-c3ccco3)o2)cc1 | ? | i | 0% | 0% | 0% | nt
CC(C)C[C@H](NC(=O)[C@H](Cc1cnc[nH]1)NC(=O)[C@@H](N)Cc1cnc[nH]1)C(=O)NCC(=O)NCC(=O)N[C@@H](C)C(=O)N[C@@H](CCCCN)C(=O)N[C@@H](CCC(N)=O)C(=O)N[C@@H](C)C(=O)NCC(=O)N[C@@H](CC(=O)O)C(=O)N[C@H](C(=O)O)C(C)C | nt | 8% | nt | -1% | -3% | nt
CN(C)Cc1c(O)ccc2c3c(c(=O)oc12)CCCCC3 | ? | -6% | -7% | 1% | 1% | nt
CCc1ccc(-n2c(SCC(=O)N3Cc4ccccc4CC3C(=O)O)nnc2-c2ccncc2)cc1 (stereo not drawn) | ? | i | -12% | 0% | -3% | nt | RECQ1 inh conf=20%;RECQ1 ADP FP=-6%
C[C@@H]1OC(Oc2ccccc2-c2cc(=O)c3c(O)cc(O)c([C@@H]4O[C@H](CO)[C@@H](O)[C@H](O)[C@H]4O)c3o2)[C@H](O)[C@H](O)[C@H]1O (stereo partly drawn) | nt | -1% | nt | 0% | ? | nt
